# Screening results (PubChem BioAssay)
# A selection: hits, their analogues and other compounds. The true share with any hit is near 7.4%.
# Luc counter: counter-screen: inhibitors of Kinase-Glo firefly luciferase; AID 1379; 200,000 tested, 0.28% active; Q27757; Kinase-Glo luciferase, ATP luminescence, 8 min; Potency, µM (highest dose often 38.3 µM), for inactives: at the highest dose activity change, negative = inhibition, usual class: inhibitors; also: % is scaled to controls: 0 for no effect and ±100 for the full control effect; nearly all actives have a fitted effect of over 60% in size
#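 Luminescence was the read-out, taken after 8-minute incubation at ambient temperature. Luciferase turned over luciferin with 10 uM ATP in imidazole pH 7.2 buffer containing KCl, MgCl2, Tween 20 and BSA.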
# ELG1 genotoxic: induces genotoxicity in HEK293T cells with luciferase-tagged ELG1. HEK293T ELG1-luciferase reporter, luminescence, 16 h. Potency, µM (doses to about 46 µM), for the others: at the top dose activity change, positive = activation, usual class: activators. 330,000 tested, 1.3% active. AID 504466; also: % of control where 0% means no effect; nearly all actives have a fitted effect of over 60% in size
#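 After overnight (16 hr) compound treatment at 37 °C, ELG1-luciferase HEK293T cells were lysed with ONE-Glo; luminescence quantified 30 min later at room temperature.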
# NPC1 promoter act: activators of NPC1 promoter; Potency, µM (top dose mostly 9.22 µM), without a hit: top-dose activation, usual class: activators; Huh7 NPC1 promoter luciferase reporter, 24 h; 320,000 tested, 2.4% active; also: % of control where 0% means no effect; nearly all actives have a fitted effect of over 60% in size
#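 Readout is luciferase luminescence, reflecting NPC1 promoter activation in stably transfected Huh7 cells after 24 h compound exposure at 37 °C in reduced-serum medium with 10% FBS.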
# SMN2 splice up: increases expression of the SMN2 splice variant; HEK293 SMN2-luciferase splicing reporter, luminescence, 30-36 h; AID 1458; Potency, µM (titrated, usually from 46.1 µM), without a hit: at the top dose activity change, positive = activation, most hits filed as activators; 210,000 tested, 2.8% active; also: % of control where 0% means no effect; nearly all actives have a fitted effect of over 55% in size
#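 HEK293 cells carry an SMN2 […]–luciferase reporter in which exon 7 inclusion puts luciferase in frame. Cells were plated 10-12 h before compound addition, then incubated 30-36 h at 37C. ONE-Glo luminescence was read; sodium butyrate at 4.5 mM final served as control.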
# FLuc counter: counter-screen for miR-21 project: firefly luciferase inhibitors or activators | purified FLuc, Km substrates, luminescence inhibition | Potency, µM (highest dose often 57.5 µM), for inactives: top-dose activity change, negative = inhibition, actives largely listed as inhibitors | 360,000 tested, 6.9% active;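 also: plate controls were vehicle for no effect and reference inhibitor for full effect; nearly all actives have a fitted effect of over 55% in size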
# Target sequence (P08659 whole entry, looked up): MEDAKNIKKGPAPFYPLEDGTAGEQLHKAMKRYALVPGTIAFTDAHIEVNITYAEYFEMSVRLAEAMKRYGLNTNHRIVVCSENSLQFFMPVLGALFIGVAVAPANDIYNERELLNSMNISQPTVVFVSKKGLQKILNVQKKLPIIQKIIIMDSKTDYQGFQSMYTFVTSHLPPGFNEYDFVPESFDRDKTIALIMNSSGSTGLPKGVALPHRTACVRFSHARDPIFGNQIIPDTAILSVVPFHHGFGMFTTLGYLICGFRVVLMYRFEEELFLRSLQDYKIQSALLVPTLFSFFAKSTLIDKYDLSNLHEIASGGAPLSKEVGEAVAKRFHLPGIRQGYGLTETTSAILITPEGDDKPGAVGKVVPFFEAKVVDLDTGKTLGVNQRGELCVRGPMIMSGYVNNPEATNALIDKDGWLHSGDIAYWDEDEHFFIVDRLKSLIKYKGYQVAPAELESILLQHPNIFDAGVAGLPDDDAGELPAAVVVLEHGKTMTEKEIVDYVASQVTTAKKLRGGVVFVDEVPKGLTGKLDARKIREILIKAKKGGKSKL
#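 Purified P. pyralis luciferase (10nM final) with 10uM D-luciferin and 10uM ATP (Km levels) in 50mM Tris acetate pH 7.5, 10mM Mg acetate, 0.01% Tween-20, 0.05% BSA; qHTS 6-point titration, ~60 µM downward; luminescence read.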
# Rab9 promoter act: Rab9 promoter activation; Huh7 Rab9 promoter-luciferase reporter, luminescence, 24 h; Potency, µM (titrated, usually from 9.22 µM), for inactives: top-dose activation, negative = inhibition, most hits filed as activators; 320,000 tested, 2.8% active; also: % of control where 0% means no effect; nearly all actives have a fitted effect of over 60% in size
#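 Luminescence read-out: Huh7 cells stably expressing Rab9-luciferase, treated 24 h with compound at 37 °C, then lysed with luciferase reagent for 10 min at ambient before reading.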
# Numbers without * were called inactive; ? = inconclusive; . = not tested or not shown; [ ] = dose if it differs, or a comment. Calls follow the shape of the dose curve; as a rule, active = well fitted curve in the direction sought with a large enough effect; inconclusive = small, poorly fitted or top-dose-only effect, or another doubt; inactive = no such curve, though single readings can be large; an effect the other way counts as inactive or inconclusive. Potency is read from the fitted curve at half-maximal effect.
SMILES,Luc counter,ELG1 genotoxic,NPC1 promoter act,SMN2 splice up,FLuc counter,Rab9 promoter act
COc1cccc(-c2nc(CS(=O)CC(=O)N3CCN(c4cccc(C(F)(F)F)c4)CC3)c(C)o2)c1 (configuration not stated),.,.,.,.,2%,.
CCOC(=O)c1c(NC(=O)c2ccco2)sc2c1CCCCC2,4%,-1%,9%,26%,17µM*,-7%
CC(C)(C)c1ccc(-c2nnc(-c3ccccc3NC(=O)c3cccc(C(F)(F)F)c3)o2)cc1,.,.,.,1%,0%,.
COc1ccc(/C=C/C(=O)c2c(O)c(OC)c3occc3c2OC)cc1,0%,-5%,-6%,.,?,-1%
Cc1csc(N/N=C/c2c(F)cccc2Cl)n1,.,?,0%,.,13µM*,6%
N#CCCNS(=O)(=O)c1ccc(C(=O)OCCCOC(=O)c2ccc(S(=O)(=O)NCCC#N)cc2)cc1,.,-12%,16%,.,1.2µM*,11%
COc1cc(C2C(=O)N(C3CCCCC3)CC(=O)N2Cc2ccc(C)cc2)ccc1OC(C)C (configuration not stated),.,.,.,.,-5%,.
Cc1nn(-c2nc3ccccc3s2)c(N)c1-c1ccc(Cl)cc1,0%,?,?,11µM*,3µM*,?
COc1cc(OC)c(NC(=O)CN(C)S(=O)(=O)c2ccc3c(c2)CCCC(=O)N3)cc1Cl,.,.,.,.,-11%,.
CCC(=O)c1ccc(N2CCCCCC2)c(F)c1,-3%,?,28%,10%,21µM*,22%
COc1ccc2nc(NC(C)=O)sc2c1,-9%,?,2.2µM*,14µM*,12µM*,2.5µM*
Cn1c(-c2ccccc2)cnc1SCc1nc2ccccc2c(=O)[nH]1,-15%,2.1µM*,2.8µM*,2.5µM*,6µM*,1.4µM*
Cc1nc2cc(NC(=O)N3CCCCC3)ccc2n1C,1%,?,20%,13µM*,?,30%
COc1ccc(-c2ccc3c(N)c(C(=O)NC(C)C)sc3n2)cc1OC,.,2%,0%,.,17µM*,12%
O=C(N/N=C/c1ccoc1)c1ccc([N+](=O)[O-])cc1,.,7%,4%,.,21µM*,1%
CC(=O)Nc1cccc(C(=O)N/N=C/c2cccnc2)c1,-5%,9%,2%,4%,?,11%
Cn1c(=O)nc2n(-c3ccc(Cl)c(Cl)c3)c3cc(Cl)ccc3cc-2c1=O,.,.,.,-6%,-1%,.
COc1cc(OC)c(C(=O)NCC(c2cccs2)N(C)C)cc1OC (configuration not stated),3%,6%,-1%,9%,-14%,-10%
O=C(Nc1cccc2cccnc12)c1ccc(F)cc1,.,.,.,.,15µM*,.
O=C(Nc1ccc(F)cc1F)c1noc2c1CCC2,-10%,13%,?,?,15µM*,?
CC(C)C[C@@H](CC(=O)N[C@@H](CCC(=O)O)CC(=O)O)NC(=O)[C@@H]1CNCC[C@H]1NC(=O)C[C@@H](NC(=O)C[C@H](Cc1ccccc1)NC(=O)[C@@H]1CNCC[C@H]1N)C(C)C,1%,.,.,-1%,.,.
COc1ccc(/C=C/C(=O)c2ccc(O)cc2)cc1,.,?,11%,.,3.4µM*,?
CC(C)(C)C1CCC(=NNC(=O)c2cc3c(s2)CCCC3)CC1 (configuration not stated),0%,-1%,-5%,-10%,-2%,-1%
O=c1[nH]c(Cc2ccccc2)nc2c1oc1ccccc12,0%,2%,1%,3%,-6%,14%
O=C(Nc1ccc2c(c1)OCO2)c1cnn2cccnc12,-20%,4.1µM*,2.2µM*,11µM*,9.5µM*,1.6µM*
SMILES,Luc counter,ELG1 genotoxic,NPC1 promoter act,SMN2 splice up,FLuc counter,Rab9 promoter act
COc1cccc(NC(=O)c2cccs2)c1,-4%,16µM*,?,13µM*,17µM*,?
Cn1c(C(C#N)C(=O)c2ccco2)nc2ccccc21 (configuration not stated),-5%,16%,-1%,29%,17µM*,7%
O=C(Cc1ccccc1[N+](=O)[O-])NCc1ccc2c(c1)OCO2,-6%,?,?,138%,?,1.8µM*
O=C(COC(=O)c1ccccc1Cc1ccccc1)Nc1ccc(SC(F)F)cc1,2%,?,?,.,6µM*,2.8µM*
Cc1ccc(CNc2ncnc3c2cnn3-c2ccccc2)cc1,2%,7%,5%,-18%,-12%,16%
O=C(Nc1ccc(Cl)cc1)c1cc2c(Cl)nc3ccccc3c2s1,.,.,.,-2%,-3%,.
CCOC(=O)C1CCN(C(=O)c2ccc3c(c2)NC(=O)/C(=C\c2ccc(C)cc2)S3)CC1,.,0%,-5%,.,24µM*,1%
CC(=O)N1CCC2(CC1)CCN(c1ncccn1)CC2,0%,.,.,-10%,.,.
Cn1c(/C(C#N)=C/c2ccc(O)cc2)nc2ccccc21,.,?,?,.,12µM*,?
Cc1ccc(Cl)c(OCC(=O)Nc2ccc3c(c2)OCCO3)c1,1%,14%,2.8µM*,18µM*,1.9µM*,1.4µM*
CC(C)=CC[C@@H](O)C1=CC(=O)c2c(O)ccc(O)c2C1=O,.,.,.,-99%,.,.
COc1ccccc1OCC(=O)N/N=C1\CCc2ccccc21,-3%,8.2µM*,26%,.,21µM*,2.8µM*
Cn1ncc(Br)c1C(=O)N/N=C/c1ccc(OS(=O)(=O)c2ccccc2)cc1,-1%,6%,3%,2%,1%,-1%
Cc1ccc(C(=O)Nc2cc3c(cc2C)n(C)c(=O)c(=O)n3C)cc1,.,.,.,.,-11%,.
CCOC(=O)c1c(NC(=O)c2ccoc2C)sc(C)c1C,-4%,-2%,-1%,-7%,-13%,-2%
COc1ccc(Cl)cc1C(=O)Nc1nc2ccccc2[nH]1,.,?,?,.,0.085µM*,?
O=C(NC1CC1)c1cccc(NC(=O)c2cnn(-c3ccccc3)n2)c1,.,-4%,.,.,.,.
COc1ccccc1CNC(=O)c1ccc2c(c1)OCO2,.,1%,0%,.,0%,-1%
Cc1c(NC(=O)c2cccc(NC(=O)c3ccco3)c2)cccc1C(=O)O,0%,0%,-3%,8%,19µM*,3%
COc1ccc(NC(=O)/C=C/c2cccc(F)c2)cn1,-1%,?,2µM*,11µM*,7.6µM*,2.2µM*
CN(CCC#N)C(=O)CSc1ncnc2sc(-c3ccccc3)cc12,-2%,-1%,16%,-22%,11µM*,20%
CCOc1ccc(NC(=O)NCc2cccn2C)cc1,.,?,?,.,?,20%
CCOC(=O)c1[nH]c(C)c(C(=O)NCCc2ccccc2)c1C,.,.,.,.,-7%,.
COC(=O)CNC(=O)CCc1nnc(C2(c3ccc(Cl)cc3)CCC2)o1,-1%,?,8%,.,?,18%
